A selection: hits, their analogues and other compounds. The true share with any hit is near 1.2%.
PGK inhibitor: T. brucei PGK inhibition; P07378; PGK/GAPDH coupled, Kinase-Glo luminescence, 60 min; Potency, µM (top dose mostly 57.5 µM), without a hit: at the top dose activity change, negative = inhibition, hits mostly inhibitors; 380,000 compounds, 0.043% hits; AID 602233; note: potency is the fitted concentration of half-maximal effect; nearly all actives have a fitted effect of over 60% in size
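Luminescent ATP detection (Kinase-Glo Plus) follows a 60-minute room-temperature incubation, with wells lacking PGK as controls. Buffer: 100 mM TEA (pH 7.6), 5 mM MgCl2, 0.01% Tween-20. Coupling enzyme GAPDH (100 nM final) supplies unstable 1,3-BPG in-well.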
KAT2A inh: inhibitors of human GCN5L2 histone acetyltransferase | AID 504327 | GCN5L2 HAT assay, ThioGlo1 CoA-SH fluorescence | Potency, µM (top dose mostly 58.9 µM), without a hit: at the top dose activity change, negative = inhibition, hits mostly inhibitors | 390,000 compounds, 0.21% hits; note: potency is the fitted concentration of half-maximal effect
Target sequence (Q92830 whole entry, looked up): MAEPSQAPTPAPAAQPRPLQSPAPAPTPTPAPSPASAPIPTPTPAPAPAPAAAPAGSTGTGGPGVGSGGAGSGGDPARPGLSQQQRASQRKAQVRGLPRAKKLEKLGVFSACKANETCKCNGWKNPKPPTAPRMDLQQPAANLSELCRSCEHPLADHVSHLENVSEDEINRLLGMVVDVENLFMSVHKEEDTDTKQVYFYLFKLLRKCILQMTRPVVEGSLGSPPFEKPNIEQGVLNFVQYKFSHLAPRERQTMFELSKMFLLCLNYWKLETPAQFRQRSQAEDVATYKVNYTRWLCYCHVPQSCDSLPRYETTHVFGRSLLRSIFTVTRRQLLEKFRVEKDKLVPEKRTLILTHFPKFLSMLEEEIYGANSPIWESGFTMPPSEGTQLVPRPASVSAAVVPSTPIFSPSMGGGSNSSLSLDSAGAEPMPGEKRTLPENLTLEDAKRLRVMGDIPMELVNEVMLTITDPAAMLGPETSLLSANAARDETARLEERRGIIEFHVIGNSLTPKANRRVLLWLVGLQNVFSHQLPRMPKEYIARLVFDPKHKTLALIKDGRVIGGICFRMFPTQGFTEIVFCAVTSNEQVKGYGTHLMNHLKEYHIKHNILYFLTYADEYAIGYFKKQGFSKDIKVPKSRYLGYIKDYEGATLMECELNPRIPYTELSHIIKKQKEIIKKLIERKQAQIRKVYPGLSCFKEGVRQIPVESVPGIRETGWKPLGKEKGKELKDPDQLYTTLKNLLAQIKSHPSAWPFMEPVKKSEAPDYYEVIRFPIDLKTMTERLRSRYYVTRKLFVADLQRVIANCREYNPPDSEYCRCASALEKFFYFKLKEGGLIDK
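GCN5L2 (20 nM) in 50mM HEPES pH 7.5, 0.1mM EDTA, 0.01% Tween-20 preincubated 15 min with compounds at room temperature. Reaction started with H3(1-25) 75uM, acetyl-CoA 70uM, ThioGlo1 50uM; CoA-thiol fluorescence (Ex340/Em540) read at 0 and 20 min.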
Pin1 inhibitor: blocks the human prolyl isomerase Pin1; Potency, µM (doses to about 115 µM), without a hit: at the highest dose activity, negative = inhibition, most hits filed as inhibitors; 390,000 compounds, 0.009% hits; Q13526; AID 504891; Pin1 FP peptide displacement, HiFluor488, 10 min; active = well fitted inhibition curve with a large enough effect in the polarisation, with a control signal flat, not every such curve was filed as active; inconclusive = small, poorly fitted or top-dose-only effect, or effect the other way, or a change in a side signal; inactive = no such curve, though single readings can be large or run the other way; the % refers to the polarisation; note: potency is the fitted concentration of half-maximal effect
KCNH2 3.1 inh: KCNH2 3.1 (human) potassium channel inhibition; U2OS KCNH2 3.1, thallium flux FluxOr; active compounds read low; activity change, % (tested at about 1.8 µM); 340,000 compounds, 0.95% hits;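 active = maximum activity change below -70%; inconclusive = maximum activity change from -70% to -50%; inactive = maximum activity change above -50%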;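 note: thallium influx rate constant from kinetic fluorescence after stimulation buffer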
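U2OS cells transduced with KCNH2 3.1 mutant virus (1.77 x 10^8 /mL, 4 h), plated overnight at 37 C, loaded 45 min with FluxOr dye plus Red40 quencher. Thallium flux rate constant from kinetic reads after stimulation buffer, normalised to controls.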
RGS4 inh: blocks human RGS4-accelerated GTP hydrolysis; P49798; Transcreener GDP fluorescence polarization, RGS4-accelerated GTP hydrolysis; Potency, µM (titrated, usually from 114 µM), inactives show at the top dose activity change, negative = inhibition, most hits filed as inhibitors; 390,000 compounds, 0.039% hits; note: potency is the fitted concentration of half-maximal effect; nearly all actives have a fitted effect of over 75% in size
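MLSMR compounds (23 nl, pin-transferred) preincubated 10 min at room temperature with a 500nM (2x) first reagent, then RGS4 at 900nM (2x) plus Transcreener GDP mix added; fluorescence polarization (620/688 nm) read before and after 90 min at 30 °C.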
KCNH2 WT inh: blocks the wildtype human KCNH2 potassium channel; activity change, % at 1.84 µM; 340,000 compounds, 0.37% hits; AID 720551; U2OS, BacMam KCNH2, thallium flux FluxOr; active compounds read low;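 active = maximum activity change below -70%; inconclusive = maximum activity change between -70% and -50%; inactive = maximum activity change above -50%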
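U2OS cells were transduced with wild-type KCNH2 virus (2.03 x 10^8 / mL) for 4 h at room temperature, then cultured overnight at 37 C. Thallium flux was read with FluxOr dye. Rate constants were normalized to DMSO controls.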
Active calls of the source: *; i = inactive; ? = inconclusive; . = no result shown; [ ] = another dose, or the depositor's remark. Unless noted, calls come from the whole dose curve; as a rule, active = well fitted curve in the direction sought with a large enough effect; inconclusive = small, poorly fitted or top-dose-only effect, or another doubt; inactive = no such curve, though single readings can be large; an effect the other way counts as inactive or inconclusive. % is set by controls: 0 for no effect and ±100 for the full control effect.

SMILES	PGK inhibitor	KAT2A inh	Pin1 inhibitor	KCNH2 3.1 inh	RGS4 inh	KCNH2 WT inh
CC(C)C[C@H](NC(=O)c1nc[nH]c1C(=O)N1CCN(c2ccccc2)CC1)C(=O)OCc1ccccc1	-1%	-7%	22%	-78*	-3%	-1
Cc1cccc(C)c1NC(=O)Cn1nnnc1N	0%	1%	-3%	-91*	14%	-4
COc1cc(/C=C2\CCCc3c2nc2ccccc2c3C(=O)O)cc(Br)c1O	-8%	-6%	0%	-8	-21%	-4
COc1ccc([N+](=O)[O-])cc1NC(=O)CSCc1cc(C)cc(C)c1	-11%	-5%	0%	-4	-4%[11.4 µM]	5
CN(C)C(=O)CSc1nc2ccccc2n1Cc1ccccc1	0%	2%	1%	18	-7%	7
O=C(CN1CCN(S(=O)(=O)c2ccc(Br)s2)CC1)N1CCCCC1	-7%	-5%	3%	13	-15%	-227*
CCOc1ccc(-c2oc3ccccc3c(=O)c2O)cc1OCC	7%	-15%	-1%	.	-10%	.
O=C(Nc1ccccc1Sc1ccccc1)c1cnn2c1NC(=C1CC1)C=C2C(F)(F)F	.	.	27%	.	-4%	.
CC(C)(C)OC(=O)NCc1ccc(CNC(=O)c2[nH]cnc2C(=O)N[C@@H](Cc2ccccc2)C(=O)OC(C)(C)C)cc1	9%	?	?	-20	-7%	-7
O=S(=O)(Cc1ccc(Cl)cc1)NCc1cccnc1	-7%	5%	-6%	-78*	-13%	-9
CC1CC(C)CN(CCOc2ccc(Br)cc2)C1 (configuration not stated)	0%	-4%	-4%	-96*	-17%	3
CC[C@H](C)[C@H](NC(=O)CNC(=O)COc1cc2c(c3oc(=O)cc(C)c13)CCC(C)(C)O2)C(=O)O	0%	22µM*	-5%	1	8%	5
O=c1cc(CN2CCN(Cc3ccccc3)CC2)c2ccc(O)cc2o1	7%	-14%	1%	-85*	8%	?
C=CCN=c1scc(-c2ccc3c(c2)NC(=O)CO3)n1/N=C(\C)c1ccccn1	4%	-6%	37%	-95*	-17%	2
CNC(=S)NC1CC2CCCC(C1)N2Cc1ccc(C)cc1 (configuration not stated)	5%	-2%	4%	-83*	-4%[56.9 µM]	.
CN1CCN(C2Cc3cc(F)ccc3Sc3ccc(Cl)cc32)CC1 (configuration not stated)	-10%	.	13%	-78*	-2%	-8
CNC(=S)NNC(=O)c1cccn(Cc2ccc(Cl)cc2Cl)c1=O	.	0.56µM*	.	.	.	.
COc1ccc(NC(=O)c2cc(S(=O)(=O)NCC3COc4ccccc4O3)ccc2F)cc1 (configuration not stated)	-3%	-7%	1%	-16	4%	21
FC(F)(F)C1=Nc2cccc3cccc(c23)N1	-6%	6.3µM*	.	13	?	-3
O=C(O)C=Cc1ccc(Cn2ccnc2)cc1	.	-12%	.	.	2.7µM*	.
COc1ccccc1-c1nc2c(c(SCC(=O)Nc3ccccc3F)n1)Cc1c(CO)cnc(C)c1O2	1%	-9%	48%	.	-4%	.
CCCCCCCCCC(=O)O	1%	-3%	-10%	-3	10%	2
c1ccc2[nH]c(CSc3ncnc4c3oc3ccccc34)nc2c1	i	40µM*	?	-30	-21%	-6
O=C1CCN(CCc2ccccc2)CCN1C(CSc1ccc(Br)cc1)Cc1ccccc1 (configuration not stated)	.	.	53%	.	-1%	.
Cc1cc(C)n(S(=O)(=O)/C=C/c2ccccc2)n1	-11%	-4%	-5%	-9	-17%	-88*
SMILES	PGK inhibitor	KAT2A inh	Pin1 inhibitor	KCNH2 3.1 inh	RGS4 inh	KCNH2 WT inh
O=[N+]([O-])c1cccc(COc2ccccc2CN2CCOCC2)c1	-8%	.	-1%	6	5%	1
O=C(NNS(=O)(=O)c1ccc(Br)cc1)NC1CCCCC1	-10%	2%	-5%	?	3%	-2
C[C@H](CO)N1C[C@H](C)[C@@H](CN(C)Cc2ccc(Oc3ccccc3)cc2)Oc2ccc(NC(=O)Cn3cnnn3)cc2C1=O	-9%	0%	-4%	10	8%	-273*
O=c1cc(-c2ccc(O)cc2)oc2cccc(O)c12	.	-21%	.	.	2.1µM*	.
Cc1ccc(N2C(=O)[C@@H]3[C@H](C2=O)[C@H]2C=CC=NN2[C@@H]3C(=O)Nc2ccc(Cl)cc2)cc1	-10%	-14%	5%	6	14%[11.4 µM]	7
Cc1ccc(NS(=O)(=O)c2c(C(=O)N3CCCC3)c(C)n(C)c2C)cc1	3%	-2%	-8%	11	15%[11.4 µM]	4
CCCC[C@]12Cc3cc(C#N)ccc3C(O1)c1c(cc(-c3ccccc3)oc1=O)O2	.	-7%[12.7 µM]	.	.	.	.
O=C(CCCn1c(=S)[nH]c2cc3c(cc2c1=O)OCO3)NCCc1ccc(Cl)cc1	5%	.	.	6	.	6
CC(C)CCN(N=O)[C@@H](Cc1ccccc1)CN(N=O)[C@@H](Cc1ccccc1)CN(C)N=O	2%	-9%	-10%	-113*	-31%	-16
Cc1ccc(/C=N/Nc2cc(C)nc(NCc3ccccc3)n2)cc1	i	-9%	?	-80*	13%	26
CC(CN1CCN(CCOCCO)CC1)CN1c2ccccc2Sc2ccc(Cl)cc21 (configuration not stated)	i	.	.	-102*	.	0
O=C(CCCN1CCC(NC(=O)c2ccccc2)CC1)c1ccc(Cl)cc1	8%	-2%	-1%	-106*	-5%	-4
Cc1ccc(CNC(=O)C2CC(c3ccccc3C(F)(F)F)=NO2)cc1 (configuration not stated)	i	-1%	-5%	-158*	6%	1
COc1ccccc1C1(O)CCN(CCCn2c3ccccc3c3ccccc32)CC1	.	0%	.	.	.	.
O=C(c1ccncc1)N1CCC[C@@]2(CCN(Cc3ccccc3)C2)C1	.	-3%	.	.	.	.
Cc1ccc(S(=O)(=O)CCC(=O)Nc2ccc(Br)cc2C)cc1	4%	-27%	1%	.	5%	.
CCOC(=O)c1cnc(-n2nc(C)cc2C)nc1NC1CCCCC1	i	-4%	-7%	-12	2%	-105*
Nc1ncnc2c1c(I)cn2C1OC(CO)C(O)C1O (configuration not stated)	.	4%	.	.	?	.

Bioassay records (PubChem)
